This is an account of results in PMC7826789 (International Journal of Molecular Sciences, 2021).

Details in all cases: Compound Concentration (nM):1000
Assay [1] relates to FGFR3.
In assay [2] the test system is FGFR4.
The test system of assay [3] is FGR.
Assay [4] has as its system FLT1.
For assay [5], the system named is FLT3(D835H).
Assay [6] has as its system FLT3(D835V).
The test system of assay [7] is FLT3(D835Y).
For assay [8], the system named is FLT3(ITD).
Assay [9] deals with FLT3(ITD,D835V).
Assay [10] deals with FLT3(ITD,F691L).
In assay [11] the test system is FLT3(K663Q).
Assay [12] deals with FLT3(N841I).
For assay [13], the system named is FLT3(R834Q).
Assay [14] has as its system FLT3-autoinhibited.
In assay [15] the test system is FLT3.
Assay [16] concerns FLT4.
Assay [17] relates to FRK.
Assay [18] concerns FYN.
Assay [19] relates to GAK.
The test system of assay [20] is T1, GCN2(Kin.Dom.2,S808G).
T1 construct: gene EIF2AK4
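Also: KINOMEscan scanMAX binding as percent activity remaining versus control; lower means stronger binding.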

Regarding `COc1cc2ncn(-c3cc(O[C@H](C)c4ccccc4Cl)c(C(N)=O)s3)c2cc1OC` [GSK237701A], the “Percent Control” value in assay [1] is 57%; in assay [2], 100%; in [3], 67%; in [4], 69%; in assay [5], 11%; in [6], 0%. Further, the “Percent Control” value was 28% in assay [7]; 33% in assay [8]; 5.9% in assay [9]; 21% in assay [10]; 6.5% in assay [11]; 3.3% in assay [12]. The “Percent Control” value in assay [13] is recorded as 14%; in assay [14], 95%; in [15], 21%; in [16] it was 9.4%; in assay [17], 100%; in assay [18], 100%. Besides, the results for the “Percent Control” value in assay [19] and in [20] were 17% and 31%, respectively.
`CN(C)CCNC(=O)Nc1ccc(N(C)c2ccnc(Nc3ccc(CS(C)(=O)=O)cc3)n2)cc1.Cl` [GW830900A]: the “Percent Control” value was 100% in assay [1]; 100% in assay [2]; 100% in [3]; 61% in [4]; 32% in assay [5]; 6.3% in assay [6]. Also, the “Percent Control” value in [7] is given as 35%; in assay [8], 8.3%; in [9], 22%; in assay [10], 19%; in [11], 89%; in assay [12], 5.6%. In addition, the “Percent Control” value in assay [13] came to 16%; in [14] it was 27%; in [15], 2.9%; in assay [16], 54%; in assay [17], 99%; in [18] it was 93%. Further, the “Percent Control” value in assay [19] came out at 13%; in assay [20] it was 100%.
`COc1cc2ncnc(Nc3ccc4c(cnn4Cc4ccccc4)c3)c2cc1OC.Cl` [GW282449A]: the “Percent Control” value in assay [1] was 100%; in [2] it was 100%; in assay [3], 68%; in assay [4], 100%; in assay [5] it was 68%; in assay [6], 34%. The “Percent Control” value in [7] was determined as 83%; in assay [8], 96%; in assay [9], 90%; in assay [10] it was 100%; in assay [11], 49%; in assay [12], 47%. Further, the “Percent Control” value in [13] is listed as 83%; in [14] it was 100%; in assay [15], 45%; in assay [16], 95%; in [17], 100%; in [18], 100%. In addition, the figures for the “Percent Control” value in assay [19] and in [20] were 90% and 100%, respectively.
As to `COc1cc(C)c(N(C)C(=O)CN(C)C)cc1Nc1nc(Nc2cccc(F)c2C(N)=O)c2cc[nH]c2n1` [GSK2219385], the “Percent Control” value in assay [1] is 78%; in assay [2], 96%; in assay [3], 100%; in assay [4], 96%; in assay [5], 85%; in assay [6], 76%. Also, the “Percent Control” value was found to be 91% in assay [7]; 82% in [8]; 88% in assay [9]; 100% in [10]; 100% in assay [11]; 93% in assay [12]. Besides, the “Percent Control” value is given as 100% in [13]; 100% in [14]; 91% in assay [15]; 100% in [16]; 100% in assay [17]; 100% in [18]. Further, the entries for the “Percent Control” value in [19] and in assay [20] were 56% and 100%, respectively.
As to `CN1CCN(C(=O)c2ccc(NC(=O)Nc3ccc(N(C)c4ccnc(Nc5ccc(CS(C)(=O)=O)cc5)n4)cc3)cc2)CC1.Cl` [GW830263A], the “Percent Control” value is 100% in assay [1]; 100% in [2]; 57% in [3]; 0.4% in assay [4]; 0.8% in assay [5]; 1.2% in assay [6]. In addition, the “Percent Control” value is recorded as 5.3% in [7]; 0.3% in [8]; 8.9% in [9]; 6.8% in assay [10]; 0% in assay [11]; 0% in assay [12]. Besides, the “Percent Control” value in [13] is reported as 0%; in assay [14], 7.3%; in [15], 1.5%; in assay [16] it was 2%; in [17] it was 80%; in [18] it was 98%. The “Percent Control” value came out at 18% in assay [19] and 100% in assay [20].
On to `NS(=O)(=O)c1ccc(Nc2ncc(-c3ccccc3)o2)cc1` [GW572399X], for which the “Percent Control” value was 100% in [1]; 100% in assay [2]; 98% in assay [3]; 100% in assay [4]; 70% in assay [5]; 8.5% in [6]. For the same compound, the “Percent Control” value amounted to 80% in assay [7]; 53% in assay [8]; 29% in assay [9]; 42% in assay [10]; 9.2% in assay [11]; 21% in assay [12]. Further, the “Percent Control” value in [13] stood at 14%; in assay [14], 2%; in assay [15], 11%; in assay [16], 100%; in [17], 100%; in assay [18], 100%. In addition, the “Percent Control” value in assay [19] was 99%; in [20], 80%.
Regarding `NS(=O)(=O)c1ccc(N/N=C2\C(=O)Nc3ccc(-c4cnco4)cc32)cc1` [GW276655], the “Percent Control” value was 100% in assay [1]; 82% in assay [2]; 79% in assay [3]; 80% in assay [4]; 43% in assay [5]; 2.2% in [6]. The “Percent Control” value in assay [7] amounted to 45%; in assay [8], 44%; in [9], 4.3%; in assay [10] it was 18%; in [11] it was 79%; in assay [12], 70%. In addition, the “Percent Control” value in [13] amounted to 42%; in assay [14] it was 61%; in assay [15], 100%; in assay [16] it was 67%; in assay [17], 81%; in [18], 81%. The “Percent Control” value is given as 70% in [19] and 89% in assay [20].
As to `CC1=C(C(=O)Nc2ccc3[nH]ncc3c2)C(c2ccc3ccccc3c2)CC(=O)N1` (stereo not shown) [GSK270822A], the “Percent Control” value in assay [1] was 73%; in assay [2] it was 58%; in [3] it was 76%; in assay [4] it was 89%; in assay [5] it was 94%; in assay [6] it was 65%. The “Percent Control” value amounted to 78% in assay [7]; 100% in assay [8]; 73% in assay [9]; 79% in assay [10]; 100% in assay [11]; 80% in assay [12]. Moreover, the “Percent Control” value in assay [13] worked out at 98%; in [14], 100%; in assay [15], 89%; in [16], 100%; in [17] it was 61%; in assay [18], 83%. Besides, the “Percent Control” value in [19] is listed as 90%; in assay [20], 100%.
`CN(C)c1cc2c(Nc3ccc4c(cnn4Cc4ccccc4)c3)ncnc2cn1` [GW282974X]: the “Percent Control” value in [1] was 100%; in [2] it was 84%; in assay [3], 73%; in [4], 94%; in [5] it was 85%; in [6] it was 59%. In addition, the “Percent Control” value in [7] is listed as 100%; in assay [8], 82%; in assay [9], 100%; in [10], 100%; in assay [11], 79%; in assay [12], 100%. The “Percent Control” value in assay [13] came out at 95%; in assay [14] it was 93%; in [15] it was 73%; in assay [16], 100%; in assay [17] it was 100%; in assay [18], 90%. Also, the “Percent Control” value was 76% in assay [19] and 100% in assay [20].
Take `COc1cc(/C=N/Nc2ncnc3[nH]ncc23)ccc1O` [GW578748X]: the “Percent Control” value in assay [1] is 100%; in [2], 100%; in [3], 63%; in assay [4], 89%; in [5], 25%; in assay [6] it was 0.2%. The “Percent Control” value in assay [7] came out at 25%; in [8], 43%; in assay [9] it was 4.5%; in assay [10], 11%; in [11] it was 75%; in assay [12], 100%. Also, the “Percent Control” value in assay [13] is 56%; in [14], 84%; in [15], 71%; in [16] it was 100%; in [17], 100%; in assay [18] it was 92%. In addition, the “Percent Control” value in assay [19] is on record as 13%; in assay [20] it was 18%.
`COc1ccc2[nH]c3c4[nH]c5ccc(OC)cc5c4c4c(c3c2c1)C(=O)NC4=O` [GW296115X]: the “Percent Control” value was 93% in assay [1]; 85% in assay [2]; 68% in [3]; 79% in assay [4]; 12% in assay [5]; 4% in [6]. Further, the “Percent Control” value in [7] is reported as 16%; in [8], 2.1%; in assay [9], 0%; in [10] it was 3.6%; in assay [11], 9.7%; in assay [12] it was 0%. Besides, the “Percent Control” value is given as 6.3% in assay [13]; 53% in assay [14]; 28% in assay [15]; 71% in assay [16]; 88% in assay [17]; 84% in [18]. In addition, the “Percent Control” value in [19] came out at 0.3%; in [20], 74%.
